High-throughput results deposited in PubChem BioAssay by National Center for Advancing Translational Sciences (NCATS).
Hits are enriched below; roughly 11% of the tested compounds scored in any of these assays.
BAZ2B inh – BAZ2B (human) inhibition. Q9UIF8. AlphaScreen BAZ2B-H3K14Ac peptide displacement. Potency, µM (top dose mostly 114 µM), without a hit: top-dose activity change, negative = inhibition, actives largely listed as inhibitors. actives 4.4% (n = 360,000). AID 504333; further: on the % scale 0 is the no-effect control and ±100 the full control effect; nearly all actives have a fitted effect of over 60% in size
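Inhibition is scored as reduced AlphaScreen emission. The BAZ2B/b-H3(5-23)K14Ac complex (50 nM each) in PBS pH 7.4, 0.01% Tween-20 meets compound (up to 110 uM) for 30 min at RT before bead addition.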
HP1b binding inh – inhibitors of HP1-beta chromodomain binding to methylated histone tails; Potency, µM (series often up to 114 µM), inactives show top-dose activity change, negative = inhibition, usual class: inhibitors; actives 0.56% (n = 390,000); AlphaScreen HP1-beta / biotin-H3K9me3 peptide binding; P83916; AID 540317; further: nearly all actives have a fitted effect of over 70% in size
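Compound inhibition of the preformed complex between 50 nM HP1-beta and 50 nM biotinylated H3K9me3 peptide was read by AlphaScreen. Buffer was PBS pH 7.4 with 0.01% Tween-20. Incubations ran 30 min at room temperature, with 10 ug/mL donor/acceptor beads.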
G9a inh – inhibitors of human histone lysine methyltransferase G9a; actives 8.8% (n = 350,000); Q96KQ7; AID 504332; Potency, µM (titrated, usually from 102 µM), for inactives: at the top dose activity, negative = inhibition, most hits filed as inhibitors; G9a H3K9 monomethylation, AlphaScreen, 2 h; further: on the % scale 0 is the no-effect control and ±100 the full control effect; nearly all actives have a fitted effect of over 75% in size
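Enzyme 20 nM + cpd, 15 min RT; add b-H3K9 pep 500 nM / SAM 20 uM; 2 h RT; anti-H3K9me1 Ab 0.5 ug/mL + SA donor / anti-rabbit acceptor beads 20 ug/mL each, 10 min; AlphaScreen read.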
JMJD2A Tudor – inhibitors of human JMJD2A Tudor domain; O75164; AlphaScreen JMJD2A-Tudor / H3K4me3 peptide binding; actives 4.4% (n = 390,000); Potency, µM (series often up to 114 µM), without a hit: at the highest dose activity change, negative = inhibition, most hits filed as inhibitors; further: on the % scale 0 is the no-effect control and ±100 the full control effect; nearly all actives have a fitted effect of over 50% in size
PLK1 PBD inh – inhibitors of human PLK1 polo-box domain binding | Plk1 PBD binding of FITC phosphopeptide, fluorescence polarization | Potency, µM, without a hit: max response, negative = inhibition, usual class: inhibitors | actives 2.8% (n = 360,000) | AID 720504; further: series mostly up to about 57 µM; on the % scale 0 is the no-effect control and ±100 the full control effect; nearly all actives have a fitted effect of over 65% in size
VDR inhibitor – inhibitors of human vitamin D receptor; P11473; VDR-SRC2-3 peptide fluorescence polarization, 2 h; Potency, µM, without a hit: max response, negative = inhibition, usual class: inhibitors; actives 0.93% (n = 400,000); AID 504847; further: on the % scale 0 is the no-effect control and ±100 the full control effect
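Fluorescence polarization assay of small-molecule disruption of VDR binding to coregulator peptide SRC2-3. Compounds and controls pin-transferred, then read after 2 h incubation at ambient room temperature.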
An asterisk follows results filed as active; u = inconclusive; x = no result given; [ ] = another dose, or the depositor's remark. The call rests on the fitted dose curve; in most records, active means well fitted curve in the direction sought with a large enough effect; inconclusive means small, poorly fitted or top-dose-only effect, or another doubt; inactive means no such curve, though single readings can be large; an effect the other way counts as inactive or inconclusive. Potency means the concentration at half of the fitted maximal effect.

SMILES | BAZ2B inh | HP1b binding inh | G9a inh | JMJD2A Tudor | PLK1 PBD inh | VDR inhibitor
O=C1CCCC2=C1C1O[C@](CCCCN3C(=O)c4ccccc4C3=O)(Cc3c1ccc1ccccc31)O2 | -32%[22.9 µM] | x | x | x | x | x
CC(C)Cn1c(SCC(=O)Nc2cccnc2Cl)nnc1-c1ccco1 | x | 47% | x | -1% | -1% | -3%
CCCCNC(=S)NCCCN(Cc1ccc(Cl)c(Cl)c1)c1ccc(Br)cn1 | x | x | x | -30% | x | x
Cc1ccc(S(=O)(=O)NNC(=O)Nc2ccccc2F)c(C)c1 | -18% | 30% | 50µM* | -12% | -6% | -4%
C=CCSC1=Nc2cc(OC)c(OC)cc2C2=NC(=O)CN12 | -19% | 28% | 50µM* | -16% | -16% | -4%
CN(C)CC(C)(C)CNC(=O)C1CCN(Cc2ccccc2O)CC1 | 56µM* | u | 10µM* | 6.3µM* | -1% | 9%
COC(=O)c1cc(-c2ccc(C)cc2)n[nH]1 | -5% | 33% | x | -12% | -4% | -11%
COc1cc(OC)cc(C2=Cc3ccccc3C(CC(=O)c3ccco3)N2c2ccc(-c3cccnc3)cc2)c1 (stereo not drawn) | x | x | x | x | 1% | x
Clc1ccccc1-c1nn2c(Cn3cnc4ccccc43)nnc2s1 | -8% | u | 2.8µM* | -18% | 24µM* | -23%
COc1ccccc1-n1cnc2cc(C(=O)N3CCOCC3)ccc21 | -2% | 17% | x | -2% | -9% | -6%
O=C(c1coc(=O)c(Br)c1)N1CCOCC1 | 50µM* | u | u | u | u | 8%
Cc1cc([N+](=O)[O-])nn1CC(=O)N/N=C/c1ccc(O)cc1O | 89µM* | 50% | 10% | u | 1% | -7%
Cc1ccc(NC(=O)CSc2nc3ccc(Nc4nc(N5CCOCC5)nc(N5CCOCC5)n4)cc3s2)cc1 | -20% | 17% | 35µM* | -18% | -5% | -1%
Cc1nn(CC(=O)NCc2ccccc2Br)c(=O)c2cc3occc3n12 | 0% | 32% | 1%[59 µM] | -3% | x | -14%
Cc1ccc(C(C)C)c(OCCNCc2ccccc2)c1 | u | 27% | x | 28µM* | -1% | -27%
Cc1ccccc1NC(=O)CN1C(=O)CSc2ccc(S(=O)(=O)N3CCCCC3)cc21 | -6% | 2% | 7%[59 µM] | u | 21µM* | -14%
COc1nccnc1NS(=O)(=O)c1ccc(NCc2ccccc2O)cc1 | -20% | 11% | -18% | -21% | -2% | u
COCCCn1c(=O)/c(=C\c2ccccc2OC(F)F)s/c1=C(/C#N)C(N)=O | -25% | 30% | -4% | -6% | 3% | -3%
CCOC(=O)C1CCN(C(=O)Nc2ccc3nc(-c4ccco4)c(-c4ccco4)nc3c2)CC1 | 11µM* | 40µM* | 1.6µM* | 79µM* | 12µM* | u
Nc1ncnc2c1ncn2[C@@H]1O[C@H](CNC(=O)[C@@H]2C[C@H](F)CN2)[C@@H](O)[C@H]1O | x | 45% | x | -2% | -1% | 1%
O=S(=O)(c1ccccc1)N1CCN(S(=O)(=O)c2ccc(F)cc2)CC1 | 2% | 18% | 26%[0.501 µM] | -8% | -11% | 2%
CN1Cc2c(N3CCOCC3)nc3sc(C(=O)c4ccccc4)c(N)c3c2CC1(C)C | u | -11% | 50µM* | 45µM* | -11% | 5%
COc1ccc(C(=O)c2ncc(C(F)(F)F)cc2Cl)cc1 | 7% | 5% | 8% | u | 24µM* | u
COc1cccc(CNc2nn[nH]n2)c1OC | 3% | 24% | 1%[59 µM] | 9% | 4% | 18%
Nc1nc(=S)c2[nH]c(=S)[nH]c2[nH]1 | x | -16%[57 µM] | x | 3.2µM* | u | -23%
SMILES | BAZ2B inh | HP1b binding inh | G9a inh | JMJD2A Tudor | PLK1 PBD inh | VDR inhibitor
O=C(C1=C(O)C(=O)N(CCN2CCOCC2)C1c1ccc([N+](=O)[O-])cc1)c1cc2ccccc2o1 (stereo not drawn) | -21% | 5% | 40µM* | 3% | -8% | 9%
Cc1cc(C)n2nc(CNS(=O)(=O)c3ccc(F)c(C)c3)nc2n1 | -6% | 55% | -5% | -5% | -4% | -17%
CC1=C(c2ccc(C)c(C)c2)S(=O)(=O)N=C1N1CCC(C(=O)NC(C)c2ccccc2)CC1 (stereo not drawn) | -9% | -17% | -1%[59 µM] | -13% | x | -8%
COc1ccc(-c2nnc3sc(CCN4C(=O)c5ccccc5C4=O)nn23)cc1 | 9% | -8% | 45µM* | -18% | -28% | 27%
O=S(=O)(c1ccc(C(F)(F)F)cc1)N1CCN(S(=O)(=O)c2ccc3c(c2)OCCO3)CC1 | x | x | x | -14% | x | x
CNCCCOc1ccc(C)cc1Br | 56µM* | u | u | 3.2µM* | -5% | 5%
COc1cc(/C=C2/C(=O)N(c3cccc(Br)c3)N=C2C)cc(OC)c1O | 10µM* | 28µM* | 10µM* | 28µM* | u | u
COc1ccc(C2C(C#N)=C(N)N3C(=C2C#N)Sc2ccccc23)cc1 (stereo not drawn) | 0% | x | 6.3µM* | x | x | x
Cc1ccc(C)c(OCC(=O)Nc2ccc(C(=O)O)cc2NC(=O)COc2cc(C)ccc2C)c1 | -27% | 33% | u | -25% | -22% | -6%
S=c1[nH]nc(-c2ccc(Cl)cc2)n1/N=C/c1cccs1 | -10% | 19% | x | -19% | -19% | 2%
Cn1c(=O)[nH]c(NC2CCCCC2)c(N=O)c1=O | u | 45% | u | 89µM* | -21% | -8%
Cc1nc2c(C(=O)NCc3ccccc3)c[nH]n2c(=O)c1Cl | -1% | 19% | 79µM* | -28% | u | 9%
COCCn1c(=S)[nH]c2cc(C(=O)N3CCc4ccccc4C3)ccc2c1=O | -17% | 4% | -10%[59 µM] | 32µM* | u | u
COc1ccc(CN2CCNC(=O)C2CC(=O)N(C)CC2CCOCC2)cc1C (stereo not drawn) | -23% | 29% | 79µM* | -17% | -1% | 9%
CCOc1ccc(-c2nc(CSCC(=O)NCc3ccc(Cl)cc3)c(C)o2)cc1 | -7% | -2% | -13%[59 µM] | -27% | x | -2%
CC1(C(=O)NS(=O)(=O)c2cccc(Cl)c2)CCN1C(=O)CC1CC1 (stereo not drawn) | x | x | x | x | -10% | x
CC(=O)N1N=C(c2ccc(NS(C)(=O)=O)cc2)CC1c1ccc2nccnc2c1 (stereo not drawn) | -15% | 46% | -4% | 1% | 4% | -5%
O=C(O)/C=C/C(=O)NC1CCS(=O)(=O)C1 (stereo not drawn) | u | 57% | 3.2µM* | -7% | -7% | -28%
CCN(CC)c1nc2c3c(nc4c(c3c1C#N)CC(=O)N4c1ccc(Cl)cc1)NC(C)=N2 | -4% | 5% | 35µM* | -23% | -2% | -9%
